# PubChem BioAssay (EPA / NIEHS)
# Where “and” joins values, the source holds several entries; their conditions need not be identical. Equal values may be shown once. Inconclusive results are not listed. Where a structure was tested more than once in an assay, its records may differ in their call. Calls of active or inactive are those of the source. The calls were made as follows, unless noted: active = hit-call score of the fitted dose curve at least 0.9, where 1 is the maximum; inconclusive = response in the unintended direction; inactive = score below 0.9.
# Key:
# [1] = target: Bile acid receptor (Homo sapiens) (UniProt Q96RI1); assay: ATG_FXR_TRANS: Attagene TRANS-FACTORIAL HepG2 Assay for Farnesoid X Receptor (FXR) (AID 2282979); conditions: HepG2 Attagene TRANS FXR-GAL4 reporter transcription;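 also: hits raise reporter mRNA above DMSO so AC50 marks FXR activation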
# Outline: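 HepG2 cells were transiently transfected with GAL4-UAS reporters driven by chimeric NR-Gal4 proteins and dosed for 24 h. Reporter mRNA was quantified by RT-PCR, fluorescent labelling, HpaI digestion and capillary electrophoresis, with gain of signal scored versus DMSO.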
# [2] = target: Oxysterols receptor LXR-alpha (Homo sapiens) (UniProt Q13133); assay: ATG_LXRa_TRANS: Attagene TRANS-FACTORIAL HepG2 Assay for human Liver X Receptor alpha (LXRa) (AID 2282980); conditions: HepG2 Attagene TRANS reporter, LXRa transactivation
# Outline: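 HepG2 cells transiently transfected with GAL4-UAS reporter units for chimeric NR-Gal4 proteins, exposed to chemicals for 24 h. Reporter mRNA quantified by RT-PCR and capillary electrophoresis; gain of signal fitted relative to DMSO.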
# [3] = target: Oxysterols receptor LXR-beta (Homo sapiens) (UniProt P55055); assay: ATG_LXRb_TRANS: Attagene TRANS-FACTORIAL HepG2 Assay for human Liver X Receptor beta (LXRb) (AID 2282981); conditions: HepG2 Attagene TRANS GAL4-LXRb reporter, mRNA
# Outline: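 HepG2 cells transiently transfected with GAL4-UAS reporter units for chimeric NR-Gal4 proteins, dosed for 24 h. Reporter transcripts measured by RT-PCR and capillary electrophoresis; gain-of-signal fitting relative to DMSO.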
# [4] = target: Hepatocyte nuclear factor 4-alpha (Homo sapiens) (UniProt P41235); assay: ATG_HNF4a_TRANS: Attagene TRANS-FACTORIAL HepG2 Assay for human Hepatocyte Nuclear Factor 4 alpha (HNF4a) (AID 2282982); conditions: HepG2 HNF4a transactivation reporter, mRNA readout
# Outline: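 HepG2 cells transiently transfected with HNF4a-Gal4 chimera and GAL4-UAS reporter units, dosed for 24 h. Reporter mRNA measured by RT-PCR, fluorescent primer extension and capillary electrophoresis; gain-of-signal fitted relative to DMSO.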
# [5] = ATG_M_06_TRANS: Attagene TRANS-FACTORIAL HepG2 Assay for M06 Transcription Factor (Internal Marker) (AID 2282983); conditions: HepG2 Attagene TRANS M06 internal marker reporter;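 also: reporter transcript level by RT-PCR then capillary electrophoresis fluorescence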
# Outline: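 HepG2 cells transiently transfected with GAL4-UAS multiple reporter units, dosed 24 h. Reporter RNA reverse-transcribed, PCR-amplified, 6-FAM-labeled, HpaI-digested and quantified by capillary electrophoresis; this internal-marker signal fitted upward relative to DMSO.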
# [6] = target: Nuclear receptor subfamily 4 group A member 2 (Homo sapiens) (UniProt P43354); assay: ATG_NURR1_TRANS: Attagene TRANS-FACTORIAL HepG2 Assay for human Nuclear Receptor Related Protein 1 (NURR1) (AID 2282985); conditions: HepG2 Attagene TRANS reporter, mRNA readout
# Outline: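 HepG2 cells transiently transfected with NURR1-Gal4 chimera and GAL4-UAS reporter units; after 24 hr compound exposure, reporter mRNA quantified by RT-PCR and capillary electrophoresis; gain of signal fitted against DMSO.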
# [7] = target: Transcriptional activator Myb (Homo sapiens) (UniProt P10242); assay: ATG_Myb_CIS: Attagene CIS-FACTORIAL HepG2 Assay for human Myeloblastosis (Myb) Proto-Oncogene Transcription Factor (AID 2282986; active = hit-call score of the fitted dose curve at least 0.9, where 1 is the maximum; inactive = score below 0.9); conditions: HepG2 Attagene CIS-FACTORIAL Myb reporter transcription; actives raise or lower the signal
# Outline: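 Steps: transfect HepG2 with cis-regulated reporter units; dose with chemical for 24 h; isolate RNA, reverse-transcribe, PCR-amplify and FAM-label reporter sequences; digest with HpaI; resolve by capillary electrophoresis. Activity fitted in both directions relative to DMSO.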
# [8] = target: Nuclear respiratory factor 1 (Homo sapiens) (UniProt Q16656); assay: ATG_NRF1_CIS: Attagene CIS-FACTORIAL HepG2 Assay for human Nuclear Respiratory Factor 1 (NRF1) Orphan Gene (AID 2282987; active = hit-call score of the fitted dose curve at least 0.9, where 1 is the maximum; inactive = score below 0.9); conditions: HepG2 NRF1 cis-element reporter, Attagene multiplex; actives raise or lower the signal
# Outline: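 Fluorescence intensity of labelled reporter cDNA fragments, resolved by capillary electrophoresis, served as readout for NRF1 cis-element activity. Transiently transfected HepG2 cells were dosed for 24 hours; activity in either direction was fitted against DMSO negative control.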
# [9] = ATG_M_32_TRANS: Attagene TRANS-FACTORIAL HepG2 Assay for M32 Transcription Factor (Internal Marker) (AID 2282984); conditions: HepG2 Attagene TRANS M32 internal marker reporter;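 also: transcript level of a background control reporter unit measured by RT-PCR and capillary electrophoresis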
# Outline: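 HepG2 cells transiently transfected with GAL4-UAS reporter units, dosed for 24 hours. Reporter mRNA quantified by RT-PCR, 6-FAM labelling, HpaI digestion and capillary electrophoresis; internal-marker signal fitted upward relative to DMSO.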
# Chain of Hepatocyte nuclear factor 4-alpha (Homo sapiens) (P41235 whole entry, looked up, the tested form may be a part): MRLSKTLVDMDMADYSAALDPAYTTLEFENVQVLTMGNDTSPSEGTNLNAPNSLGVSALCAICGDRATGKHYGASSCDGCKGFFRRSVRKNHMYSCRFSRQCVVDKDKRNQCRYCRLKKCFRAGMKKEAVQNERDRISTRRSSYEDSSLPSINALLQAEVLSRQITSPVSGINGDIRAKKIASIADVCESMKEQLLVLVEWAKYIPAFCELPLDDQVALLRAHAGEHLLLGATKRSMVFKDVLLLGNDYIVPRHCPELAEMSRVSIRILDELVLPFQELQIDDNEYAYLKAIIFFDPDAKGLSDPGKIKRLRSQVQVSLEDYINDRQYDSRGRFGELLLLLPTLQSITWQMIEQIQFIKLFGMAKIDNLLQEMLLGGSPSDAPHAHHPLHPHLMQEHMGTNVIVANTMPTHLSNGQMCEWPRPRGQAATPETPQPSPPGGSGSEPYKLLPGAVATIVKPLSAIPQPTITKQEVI
# Chain of Oxysterols receptor LXR-beta (Homo sapiens) (P55055 whole entry, looked up, the tested form may be a part): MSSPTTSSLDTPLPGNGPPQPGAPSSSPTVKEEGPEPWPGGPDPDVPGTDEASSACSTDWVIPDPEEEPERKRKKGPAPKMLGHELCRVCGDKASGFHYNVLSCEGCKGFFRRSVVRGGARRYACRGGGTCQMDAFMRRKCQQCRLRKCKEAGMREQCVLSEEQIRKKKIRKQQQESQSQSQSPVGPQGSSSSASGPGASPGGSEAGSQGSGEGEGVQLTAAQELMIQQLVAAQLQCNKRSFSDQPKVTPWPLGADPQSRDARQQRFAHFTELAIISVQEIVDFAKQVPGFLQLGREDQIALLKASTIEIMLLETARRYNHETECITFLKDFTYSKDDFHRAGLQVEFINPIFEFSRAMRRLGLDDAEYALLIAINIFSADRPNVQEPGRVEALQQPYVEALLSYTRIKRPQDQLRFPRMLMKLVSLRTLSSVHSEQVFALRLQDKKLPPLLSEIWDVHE
# Chain of Bile acid receptor (Homo sapiens) (Q96RI1 whole entry, looked up, the tested form may be a part): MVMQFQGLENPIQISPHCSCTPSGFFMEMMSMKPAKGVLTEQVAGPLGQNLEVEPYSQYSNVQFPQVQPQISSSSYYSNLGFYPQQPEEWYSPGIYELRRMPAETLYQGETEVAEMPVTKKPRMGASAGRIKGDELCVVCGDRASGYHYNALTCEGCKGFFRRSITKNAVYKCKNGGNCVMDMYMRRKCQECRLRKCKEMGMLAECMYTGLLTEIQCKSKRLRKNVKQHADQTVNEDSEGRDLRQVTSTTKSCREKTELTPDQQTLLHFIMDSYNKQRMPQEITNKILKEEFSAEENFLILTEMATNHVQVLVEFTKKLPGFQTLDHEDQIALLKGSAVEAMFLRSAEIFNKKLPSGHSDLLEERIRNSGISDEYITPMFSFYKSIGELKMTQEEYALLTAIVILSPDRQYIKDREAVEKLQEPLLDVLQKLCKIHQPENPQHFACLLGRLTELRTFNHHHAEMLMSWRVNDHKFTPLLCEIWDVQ
# Chain of Nuclear respiratory factor 1 (Homo sapiens) (Q16656 whole entry, looked up, the tested form may be a part): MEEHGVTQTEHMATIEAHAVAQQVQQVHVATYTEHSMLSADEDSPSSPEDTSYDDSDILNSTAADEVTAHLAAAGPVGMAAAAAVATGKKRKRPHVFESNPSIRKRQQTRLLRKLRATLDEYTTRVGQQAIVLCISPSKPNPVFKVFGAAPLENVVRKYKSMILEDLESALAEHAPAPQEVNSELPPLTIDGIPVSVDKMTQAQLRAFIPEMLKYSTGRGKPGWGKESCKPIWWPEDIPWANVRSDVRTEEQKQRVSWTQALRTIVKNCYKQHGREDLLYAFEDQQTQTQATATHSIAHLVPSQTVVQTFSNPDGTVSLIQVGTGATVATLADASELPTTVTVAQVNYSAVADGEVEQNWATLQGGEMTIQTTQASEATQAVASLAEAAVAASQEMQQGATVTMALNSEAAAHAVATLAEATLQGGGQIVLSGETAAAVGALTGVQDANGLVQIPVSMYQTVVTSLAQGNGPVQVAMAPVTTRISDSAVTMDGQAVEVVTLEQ
# Chain of Oxysterols receptor LXR-alpha (Homo sapiens) (Q13133 whole entry, looked up, the tested form may be a part): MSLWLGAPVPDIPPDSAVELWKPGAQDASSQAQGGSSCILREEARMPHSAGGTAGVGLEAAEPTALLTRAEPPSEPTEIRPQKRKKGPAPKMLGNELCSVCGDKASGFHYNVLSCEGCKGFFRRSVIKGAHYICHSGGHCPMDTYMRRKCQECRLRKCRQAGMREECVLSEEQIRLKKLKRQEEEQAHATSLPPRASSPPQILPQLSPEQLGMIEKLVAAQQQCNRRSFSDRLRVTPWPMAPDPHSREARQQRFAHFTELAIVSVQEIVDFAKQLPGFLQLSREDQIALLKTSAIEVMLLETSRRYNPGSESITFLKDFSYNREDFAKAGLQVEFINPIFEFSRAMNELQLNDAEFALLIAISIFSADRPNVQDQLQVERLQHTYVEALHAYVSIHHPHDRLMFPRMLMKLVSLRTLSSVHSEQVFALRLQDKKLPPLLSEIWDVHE
# Chain of Transcriptional activator Myb (Homo sapiens) (P10242 whole entry, looked up): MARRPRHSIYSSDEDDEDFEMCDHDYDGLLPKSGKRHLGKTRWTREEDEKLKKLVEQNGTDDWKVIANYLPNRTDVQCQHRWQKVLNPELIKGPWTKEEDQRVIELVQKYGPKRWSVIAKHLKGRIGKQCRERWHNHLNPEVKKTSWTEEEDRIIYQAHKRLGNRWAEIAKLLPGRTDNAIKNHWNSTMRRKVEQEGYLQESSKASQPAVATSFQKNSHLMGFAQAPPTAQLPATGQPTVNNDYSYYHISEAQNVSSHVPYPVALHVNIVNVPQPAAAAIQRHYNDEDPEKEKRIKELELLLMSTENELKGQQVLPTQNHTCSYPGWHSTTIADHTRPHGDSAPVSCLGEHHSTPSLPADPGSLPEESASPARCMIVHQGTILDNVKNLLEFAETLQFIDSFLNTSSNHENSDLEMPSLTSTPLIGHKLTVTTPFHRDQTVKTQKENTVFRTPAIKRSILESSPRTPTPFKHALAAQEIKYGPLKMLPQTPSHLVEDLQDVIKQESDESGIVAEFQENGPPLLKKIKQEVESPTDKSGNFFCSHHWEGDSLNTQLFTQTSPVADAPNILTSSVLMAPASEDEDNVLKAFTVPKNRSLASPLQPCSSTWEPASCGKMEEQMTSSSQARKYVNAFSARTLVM
# Chain of Nuclear receptor subfamily 4 group A member 2 (Homo sapiens) (P43354 whole entry, looked up, the tested form may be a part): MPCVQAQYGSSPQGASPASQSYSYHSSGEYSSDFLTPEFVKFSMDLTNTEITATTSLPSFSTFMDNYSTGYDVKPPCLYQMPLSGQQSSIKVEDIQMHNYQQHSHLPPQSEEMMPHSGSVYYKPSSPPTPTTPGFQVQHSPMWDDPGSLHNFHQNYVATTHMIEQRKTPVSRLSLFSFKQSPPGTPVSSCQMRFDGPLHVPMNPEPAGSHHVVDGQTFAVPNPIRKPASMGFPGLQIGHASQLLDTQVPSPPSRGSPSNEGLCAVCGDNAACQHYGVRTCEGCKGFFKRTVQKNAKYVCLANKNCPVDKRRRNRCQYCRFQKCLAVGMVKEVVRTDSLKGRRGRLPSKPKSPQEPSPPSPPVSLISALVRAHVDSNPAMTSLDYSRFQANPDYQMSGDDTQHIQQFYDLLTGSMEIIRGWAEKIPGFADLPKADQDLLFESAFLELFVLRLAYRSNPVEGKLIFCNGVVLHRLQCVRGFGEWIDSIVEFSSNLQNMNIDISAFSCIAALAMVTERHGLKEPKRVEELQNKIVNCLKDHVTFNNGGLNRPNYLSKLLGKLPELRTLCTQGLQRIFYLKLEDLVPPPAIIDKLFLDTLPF
SMILES,outcome [1],outcome [2],outcome [3],outcome [4],outcome [5],outcome [6],outcome [7],outcome [8],outcome [9],AC50 [6],AC50 [8],AC50 [1],AC50 [7],AC50 [3]
O=C1c2ccc(O)c(O)c2C(=O)c2c(O)ccc(O)c21,inactive,inactive,inactive,inactive,inactive,inactive,inactive,inactive,,,,,,
OCC1CCC(CO)CC1 (stereo not drawn),inactive,inactive,inactive,,inactive,inactive,inactive,inactive,,,,,,
CCCCCCOC(=O)c1ccc(O)cc1,inactive,inactive,inactive,,inactive,,inactive,,inactive,51.4 µM (active),58.5 µM (active),,,
c1ccc(CNc2ncnc3c2ncn3C2CCCCO2)cc1 (stereo not drawn),inactive,inactive,inactive,,inactive,inactive,,inactive,inactive,,,,,
O=CC(F)(F)C(F)(F)C(F)(F)C(F)F,inactive,inactive,inactive,,inactive,inactive,,inactive,inactive,,,,,
C=CC(=C)CC/C=C(\C)CCC=C(C)C,inactive,inactive,inactive,,inactive,inactive,,inactive,inactive,,,,,
C[N+](C)(CCCNS(=O)(=O)CCC(F)(F)C(F)(F)C(F)(F)C(F)(F)C(F)(F)C(F)(F)F)CC(=O)[O-],inactive,inactive,inactive,inactive,inactive,inactive,inactive,inactive,inactive,,,,,
O=C(O)C(F)(F)OC(F)(F)C(F)(F)OC(F)(F)C(F)(F)OC(F)(F)C(F)(F)C(F)(F)C(F)(F)F,inactive,inactive,inactive,,inactive,,inactive,inactive,inactive,13.4 µM (active) and 16.6 µM (active),,27 µM (active),,
O=C1C=CC(=O)N1c1cccc(N2C(=O)C=CC2=O)c1,inactive,inactive,inactive,inactive,inactive,,inactive,inactive,inactive,,,,,
CCO[Si](CCC1CCC2OC2C1)(OCC)OCC (stereo not drawn),inactive,inactive,inactive,,inactive,,inactive,inactive,,,,,,
Cc1[nH]nc2c1N=C(c1ccccc1Cl)c1cc([N+](=O)[O-])ccc1N2,inactive,inactive,inactive,,inactive,inactive,inactive,,inactive,,1.16 µM (active),,,
CC(C)(C)c1ccc(O)c(O)c1,inactive,inactive,inactive,,inactive,inactive,inactive,inactive,inactive,,,,,
O=C(Nc1cccc([N+](=O)[O-])c1)c1cc2ccccc2cc1O,inactive,inactive,inactive,inactive,,inactive,inactive,inactive,,,,,,
OCC(CO)(CBr)CBr,inactive,inactive,inactive,inactive,,inactive,inactive,inactive,inactive,,,,,
CC(=O)CC(C)C,inactive,inactive,inactive,inactive,inactive,,inactive,inactive,,,,,,
O=C1c2ccccc2C(=O)c2c(O)c(O)cc(O)c21,inactive,inactive,inactive,inactive,inactive,,inactive,inactive,,47 µM (active),,,,
CC1CCC(C(=O)O)CC1 (stereo not drawn),inactive,inactive,inactive,inactive,,,inactive,inactive,inactive,,,,,
CCCCCCc1ccc(N)cc1,inactive,inactive,inactive,inactive,inactive,,inactive,inactive,,,,,,
NNc1nc(-c2ccc([N+](=O)[O-])cc2)cs1,inactive,inactive,inactive,inactive,inactive,inactive,inactive,inactive,,,,,,
CCc1cccc(CC)c1NC(=O)C(=O)O,inactive,inactive,inactive,,inactive,,inactive,inactive,inactive,,,,,
Cc1cc(C(C)(C)C)c(O)c(C(C)(C)C)c1,inactive,inactive,inactive,,inactive,,inactive,inactive,,0.82 µM (active),94.7 µM (active),,,
COc1ccccc1NC(=O)c1cc2ccccc2cc1O,inactive,inactive,inactive,inactive,inactive,inactive,,inactive,,,,,,
O=CC(F)(F)C(F)(F)C(F)(F)F,inactive,inactive,inactive,inactive,,inactive,inactive,inactive,,,,,,
O=C(CC(=O)C(F)(F)C(F)(F)C(F)(F)F)c1cccs1,inactive,inactive,inactive,,inactive,inactive,inactive,inactive,,,,,50 µM (active),
CC(O)COc1ccccc1 (stereo not drawn),inactive,inactive,,inactive,,,inactive,inactive,inactive,,,,,26.1 µM (active)
